The source of these data is PubChem BioAssay (EPA / NIEHS).

SMILES strings stand for the structures. Several values for one entry are separate records, joined by “and”; a condition that tells them apart may be missing. Identical values can stand only once. A structure can be active in one record and inactive in another. Activity calls are given as the source filed them. The calls were made as follows: active = hit-call score of the fitted dose curve at least 0.9, where 1 is the maximum; inactive = score below 0.9.

A short description of the test: CCTE_Shafer_MEA_dev_network_spike_number: CCTE's Neural Network Formation Assay for Number of Network Spikes, Shafer Lab (AID 2284048).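 Also: synchronized bursts across electrodes counted on days 5 7 9 12 and integrated as AUC.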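 As to AC50: fit as a loss of signal meaning fewer network spikes than DMSO.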 The procedure: CCTE_Shafer_MEA_dev assay is conducted using Axion Biosystems 48 well microelectrode array (MEA) plates and Maestro recording system. Each well of the MEA plate contains a grid of 16 microelectrodes embedded in the culture surface. Electrically active cells, such as neurons, can be cultured over the electrodes, and electrical activity in these cells can be recorded extracellularly. The spontaneous firing of neurons is captured from each electrode on a microsecond timescale providing both temporally and spatially precise data. […] The CCTE_Shafer_MEA_dev assay uses primary cultures of rat cortical neurons. Recordings are made on days post-plating 5, 7, 9 and 12. As these cultures mature over time, neural networks develop functional activity and form cohesive networks in which electrical activity can be highly coordinated. CCTE_Shafer_MEA_dev_network_spike_number is 1 of 19 assay components of the CCTE_Shafer_MEA_dev assay. It measures the number of network spikes (temporally-clustered groups of action potential firing across multiple electrodes) during a recording in a microelectrode array (MEA) using Axion Biosystems Maestro 768 channel amplifier with the AxIS adaptive spike detector. To collapse across multiple recordings made on days post-plating 5, 7, 9 and 12, the trapezoidal area-under-the-curve of the component is calculated.Data from the assay component CCTE_Shafer_MEA_dev_network_spike_number was analyzed into 1 assay endpoint. This assay endpoint, CCTE_Shafer_MEA_dev_network_spike_number, was analyzed in the negative analysis fitting direction relative to DMSO as the negative control and baseline of activity. Using a type of functional reporter, gain or loss-of-signal activity can be used to understand electrical activity.
On the day prior to culture, each well was coated thoroughly with 150 uL of 0.05% polyethyleneimine (PEI, Sigma Cat P3143) in 50 mM HEPES (Sigma Cat H7523) at a pH of 8. The plate was incubated at 37C for one hour. PEI was rinsed out with 500 uL of sterile water three times. Plates were stored at 4C until the day of culture. This culture was plated at a seeding density of 1.5 x 10^5 cells/well on a 48-well MEA plate, prepared as described above. Cells were administered via a 25 uL media/laminin ([…]; Sigma Cat L2020-1MG) drop directly onto the microelectrode array, as adding the cells with the laminin results in better attachment than pre-coating with laminin. After 2 hours, an additional 475 uL of cortical media was added and the cells returned to the incubator. Exposure starts at day 0 of plating and is continued over twelve days of network development until the experiment is terminated. Cells are fed with fresh medium on DIV 5 and 9, following the recordings on those days. The entire volume of media in the well is exchanged and any vehicle or compound treatment is renewed. Complete details are found in OP-NHEERL/ISTD/SBB/TJS/2015-03-r0 (available on request, email shafer.tim@epa.gov). Measurement of the electrical activity is non-invasive, and recordings can be made from the same plate over multiple different days of the culture. In cortical neurons, this allows for the measurement of extracellular action potentials over the period during which networks form in the MEA plate.
A word on the AC50: it is the concentration giving half of the maximal activity seen. For the molecule `CCCCC(CC)COC(=O)c1ccccc1C(=O)OCC(CC)CCCC` (stereo not given), the AC50 is 2.32 µM (active) and 12.8 µM (active); the outcome was inactive.

As to `COC(=O)N(OC)c1ccccc1COc1ccn(-c2ccc(Cl)cc2)n1`, the call was inactive and the AC50 is 66.9 nM (active).

In the case of `CCCCNC(=O)n1c(NC(=O)OC)nc2ccccc21`, the result was inactive.

As to `CNC(=O)ON=CC(C)(C)SC`, the call was inactive.

For `CN(C)C(=S)SSC(=S)N(C)C`, the AC50 was 5.54 nM (active).

For the molecule `CCCCNC(=O)OCC#CI`, the AC50 was 2.92 µM (active) and 1.21 µM (active).

Regarding `C=CCC1=C(C)C(OC(=O)C2C(C=C(C)C)C2(C)C)CC1=O` (stereo not given), the AC50 was 1150 nM (active) and the molecule was called inactive.

As to `Cc1ccc(-c2c(Cl)nc(C#N)n2S(=O)(=O)N(C)C)cc1`, the AC50 was 30200 nM (active).

For the molecule `CCNc1nc(Cl)nc(NC(C)C)n1`, the molecule was called inactive.

For the molecule `CC(C)(C)c1ccc(CSc2cnn(C(C)(C)C)c(=O)c2Cl)cc1`, the AC50 is 2.16 nM (active).

For the molecule `Cc1c(F)c(F)c(COC(=O)C2C(/C=C(\Cl)C(F)(F)F)C2(C)C)c(F)c1F` (stereo not given), the AC50 is 311 nM (active).

In the case of `CCOc1cc(Oc2ccc(C(F)(F)F)cc2Cl)ccc1[N+](=O)[O-]`, the AC50 is 6090 nM (active).

In the case of `C=CCC1=C(C)[C@@H](OC(=O)[C@@H]2[C@@H](C=C(C)C)C2(C)C)CC1=O`, the molecule was called inactive.

In the case of `COP(=S)(OC)Oc1nc(Cl)c(Cl)cc1Cl`, the molecule was classed as inactive.

Turning to `CCCCOC(=O)c1ccccc1C(=O)OCCCC`, the result was inactive.

On to `CO/C=C(/C(=O)OC)c1ccccc1Oc1cc(Oc2ccccc2C#N)ncn1`, for which the AC50 was 948 nM (active) and 767 nM (active).

In the case of `N#Cc1nn(-c2c(Cl)cc(C(F)(F)F)cc2Cl)c(N)c1S(=O)C(F)(F)F` (stereo not given), the molecule was called inactive.

For `CCOC(=O)CC(SP(=S)(OC)OC)C(=O)OCC` (stereo not given), the molecule was called inactive and the AC50 was 11700 nM (active).

Consider `COP(N)(=O)SC` (stereo not given), for which the outcome was inactive.

For the molecule `C=CC1(C)OC(=O)N(c2cc(Cl)cc(Cl)c2)C1=O` (stereo not given), the molecule was called inactive.

As for `COc1ccc(C(c2ccc(OC)cc2)C(Cl)(Cl)Cl)cc1`, the call was inactive.
